# Experimental data published in PMC7862700, “An all-to-all approach to the identification of sequence-specific readers for epigenetic DNA modifications on cytosine”.
# What was measured:
# Experiment in all cases: DAPPL (digital affinity profiling via proximity ligation, sequencing); 10 mM Tris-HCl pH 7.5, 50 mM NaCl, 1 mM DTT, 4% glycerol, room temperature, 30 min; GST-TFs on glutathione beads, 16-mer random dsDNA library, 0.1% formaldehyde crosslink after washing; high values mean tight binding
# FLI1 = molecular target: T1, FLI1 (Homo sapiens, UniProt Q01543 1-452); settings: protein: recombinant; tags: N-terminal GST; dsDNA, one strand shown
# T1 sequence: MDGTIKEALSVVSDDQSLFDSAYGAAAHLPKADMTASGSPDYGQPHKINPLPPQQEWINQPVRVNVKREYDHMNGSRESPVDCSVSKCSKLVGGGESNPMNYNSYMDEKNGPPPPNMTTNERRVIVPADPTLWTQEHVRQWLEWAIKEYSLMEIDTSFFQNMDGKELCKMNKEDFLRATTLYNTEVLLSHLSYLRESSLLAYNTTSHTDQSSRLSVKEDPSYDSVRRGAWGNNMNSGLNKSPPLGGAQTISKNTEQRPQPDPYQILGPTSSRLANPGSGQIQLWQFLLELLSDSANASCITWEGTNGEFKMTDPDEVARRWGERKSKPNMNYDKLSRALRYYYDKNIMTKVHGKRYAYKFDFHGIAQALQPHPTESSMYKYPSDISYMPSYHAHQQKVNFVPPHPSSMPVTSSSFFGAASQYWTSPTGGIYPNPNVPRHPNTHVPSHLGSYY
# Method in brief: (§1)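 Sequencing on an Illumina NextSeq500 followed washing, crosslinking with 0.1% formaldehyde, proximity ligation (BsaI/T4 ligase, 1 h, 37 °C) and PCR amplification of pools that had been incubated for 30 min at room temperature with 200 nmole of a random double-stranded 16-mer DNA library in Tris/NaCl/DTT/glycerol buffer. Each pool held DNA-barcoded human transcription factors, expressed in yeast as GST fusions and captured on glutathione beads, plus a tag-only sample. Binding signal is a hexamer's read frequency for a factor divided by its frequency in the tag-only sample.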
# ELK1 = molecular target: T2, ELK1 (Homo sapiens, UniProt P19419 1-428); settings: protein: recombinant; tags: N-terminal GST; dsDNA, one strand shown
# T2 sequence: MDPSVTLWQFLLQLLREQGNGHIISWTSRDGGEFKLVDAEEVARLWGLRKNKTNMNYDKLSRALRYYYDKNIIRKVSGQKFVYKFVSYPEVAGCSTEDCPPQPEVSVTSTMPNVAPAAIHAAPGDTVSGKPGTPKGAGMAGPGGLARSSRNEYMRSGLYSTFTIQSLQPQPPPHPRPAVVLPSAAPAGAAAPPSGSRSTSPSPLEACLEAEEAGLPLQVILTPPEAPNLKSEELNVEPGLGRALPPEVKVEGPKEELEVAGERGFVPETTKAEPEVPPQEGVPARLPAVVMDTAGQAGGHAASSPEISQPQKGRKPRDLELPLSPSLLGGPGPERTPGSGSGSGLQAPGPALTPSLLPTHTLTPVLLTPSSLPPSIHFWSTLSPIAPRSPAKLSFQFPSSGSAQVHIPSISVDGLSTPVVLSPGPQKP
# Method in brief: as §1
# GABPA = molecular target: T3, GABPA (Homo sapiens, UniProt Q06546 1-454); settings: protein: recombinant; tags: N-terminal GST; dsDNA, one strand shown
# T3 sequence: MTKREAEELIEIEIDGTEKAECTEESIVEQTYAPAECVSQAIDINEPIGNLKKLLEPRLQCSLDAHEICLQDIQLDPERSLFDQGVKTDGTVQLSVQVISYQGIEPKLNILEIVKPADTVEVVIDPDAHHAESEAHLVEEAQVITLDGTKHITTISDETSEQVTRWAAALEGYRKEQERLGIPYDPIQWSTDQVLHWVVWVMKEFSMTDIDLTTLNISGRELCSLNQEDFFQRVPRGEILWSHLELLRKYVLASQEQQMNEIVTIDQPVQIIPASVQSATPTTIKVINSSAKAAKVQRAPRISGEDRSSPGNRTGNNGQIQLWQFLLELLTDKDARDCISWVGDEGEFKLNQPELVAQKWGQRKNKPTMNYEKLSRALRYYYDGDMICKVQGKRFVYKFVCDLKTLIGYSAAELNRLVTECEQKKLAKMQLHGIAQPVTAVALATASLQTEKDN
# Method in brief: as §1
# ERG = molecular target: T4, ERG (Homo sapiens, UniProt P11308 1-479); settings: protein: recombinant; tags: N-terminal GST; dsDNA, one strand shown
# T4 sequence: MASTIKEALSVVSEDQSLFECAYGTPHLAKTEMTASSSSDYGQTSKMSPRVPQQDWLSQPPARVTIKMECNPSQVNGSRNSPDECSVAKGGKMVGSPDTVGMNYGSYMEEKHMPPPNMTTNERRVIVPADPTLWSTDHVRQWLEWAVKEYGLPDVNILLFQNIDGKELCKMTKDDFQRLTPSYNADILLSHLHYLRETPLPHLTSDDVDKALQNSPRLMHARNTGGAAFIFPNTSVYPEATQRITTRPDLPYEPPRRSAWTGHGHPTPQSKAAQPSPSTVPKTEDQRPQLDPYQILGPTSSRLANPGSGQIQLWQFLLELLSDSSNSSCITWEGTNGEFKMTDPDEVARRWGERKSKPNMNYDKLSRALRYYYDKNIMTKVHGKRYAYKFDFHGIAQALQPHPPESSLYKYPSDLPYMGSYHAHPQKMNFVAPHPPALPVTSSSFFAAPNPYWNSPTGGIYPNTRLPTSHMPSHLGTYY
# Method in brief: as §1
# ELF1 = ELF1 (Homo sapiens, UniProt P32519 1-619); settings: protein: recombinant; tags: N-terminal GST; dsDNA, one strand shown
# Method in brief: as §1
# EHF = molecular target: T5, EHF (Homo sapiens, UniProt Q9NZC4 1-300); settings: protein: recombinant; tags: N-terminal GST; dsDNA, one strand shown
# T5 sequence: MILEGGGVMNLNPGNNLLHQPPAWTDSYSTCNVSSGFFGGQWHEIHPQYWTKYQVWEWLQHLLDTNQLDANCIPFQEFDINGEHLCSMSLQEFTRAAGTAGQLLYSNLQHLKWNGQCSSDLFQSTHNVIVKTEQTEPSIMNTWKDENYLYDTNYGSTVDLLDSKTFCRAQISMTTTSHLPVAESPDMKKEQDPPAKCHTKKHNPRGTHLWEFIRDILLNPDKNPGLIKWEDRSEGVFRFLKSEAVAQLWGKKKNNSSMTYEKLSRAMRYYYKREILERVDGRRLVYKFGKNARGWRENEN
# Method in brief: as §1
# SPI1 = SPI1 (Homo sapiens, UniProt P17947 1-270); settings: protein: recombinant; tags: N-terminal GST; dsDNA, one strand shown
# Method in brief: as §1
# SPIB = SPIB (Homo sapiens, UniProt Q01892 1-262); settings: protein: recombinant; tags: N-terminal GST; dsDNA, one strand shown
# Method in brief: as §1
# ELK3 = molecular target: T6, ELK3 (Homo sapiens, UniProt P41970 1-407); settings: protein: recombinant; tags: N-terminal GST; dsDNA, one strand shown
# T6 sequence: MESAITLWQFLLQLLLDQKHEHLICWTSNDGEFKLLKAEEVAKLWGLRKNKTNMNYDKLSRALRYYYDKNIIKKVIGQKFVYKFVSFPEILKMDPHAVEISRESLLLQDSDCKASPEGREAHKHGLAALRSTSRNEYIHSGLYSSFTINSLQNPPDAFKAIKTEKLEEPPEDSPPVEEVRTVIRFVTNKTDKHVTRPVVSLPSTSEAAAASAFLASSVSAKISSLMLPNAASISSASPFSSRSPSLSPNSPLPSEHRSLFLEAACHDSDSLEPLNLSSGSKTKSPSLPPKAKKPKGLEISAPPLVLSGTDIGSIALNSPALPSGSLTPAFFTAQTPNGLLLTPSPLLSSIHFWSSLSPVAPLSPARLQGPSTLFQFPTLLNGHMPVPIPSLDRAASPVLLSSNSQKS
# Method in brief: as §1
# FEV = molecular target: T7, FEV (Homo sapiens, UniProt Q99581 1-238); settings: protein: recombinant; tags: N-terminal GST; dsDNA, one strand shown
# T7 sequence: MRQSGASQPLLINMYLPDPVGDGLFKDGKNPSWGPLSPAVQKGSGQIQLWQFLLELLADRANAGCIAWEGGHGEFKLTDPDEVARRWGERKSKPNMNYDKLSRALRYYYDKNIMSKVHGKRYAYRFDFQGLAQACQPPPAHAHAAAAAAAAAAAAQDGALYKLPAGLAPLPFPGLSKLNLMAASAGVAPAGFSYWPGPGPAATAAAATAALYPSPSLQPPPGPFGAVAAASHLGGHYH
# Method in brief: as §1
# ETV5 = ETV5 (Homo sapiens, UniProt P41161 1-510); settings: protein: recombinant; tags: N-terminal GST; dsDNA, one strand shown
# Method in brief: as §1
# HSF1 = HSF1 (Homo sapiens, UniProt Q00613 1-529); settings: protein: recombinant; tags: N-terminal GST; chain copies: 3; dsDNA, one strand shown
# Method in brief: as §1
# SPIC = molecular target: T8, SPIC (Homo sapiens, UniProt Q8N5J4 1-248); settings: protein: recombinant; tags: N-terminal GST; dsDNA, one strand shown
# T8 sequence: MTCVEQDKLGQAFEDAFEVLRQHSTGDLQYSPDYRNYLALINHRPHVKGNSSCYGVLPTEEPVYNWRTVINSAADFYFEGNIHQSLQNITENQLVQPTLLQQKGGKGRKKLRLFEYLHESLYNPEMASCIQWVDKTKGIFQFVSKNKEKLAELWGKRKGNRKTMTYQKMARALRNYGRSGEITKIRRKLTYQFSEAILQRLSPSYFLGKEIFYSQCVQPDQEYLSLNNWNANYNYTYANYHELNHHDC
# Method in brief: as §1
# ELF4 = ELF4 (Homo sapiens, UniProt Q99607 1-663); settings: protein: recombinant; tags: N-terminal GST; dsDNA, one strand shown
# Method in brief: as §1
# ELK4 = molecular target: T9, ELK4 (Homo sapiens, UniProt P28324-2 1-405); settings: protein: recombinant; tags: N-terminal GST; dsDNA, one strand shown
# T9 sequence: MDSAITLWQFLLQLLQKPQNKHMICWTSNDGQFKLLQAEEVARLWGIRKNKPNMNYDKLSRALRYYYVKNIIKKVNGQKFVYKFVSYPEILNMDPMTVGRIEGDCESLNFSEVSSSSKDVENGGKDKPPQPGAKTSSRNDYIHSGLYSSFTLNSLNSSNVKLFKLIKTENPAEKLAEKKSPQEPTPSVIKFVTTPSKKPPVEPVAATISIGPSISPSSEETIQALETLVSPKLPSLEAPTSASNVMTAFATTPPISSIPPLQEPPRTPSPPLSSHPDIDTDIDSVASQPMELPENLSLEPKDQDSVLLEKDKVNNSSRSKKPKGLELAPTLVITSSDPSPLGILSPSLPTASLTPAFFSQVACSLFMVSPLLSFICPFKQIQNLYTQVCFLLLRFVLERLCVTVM
# Method in brief: as §1
# ETV2 = molecular target: T10, ETV2 (Homo sapiens, UniProt O00321 1-342); settings: protein: recombinant; tags: N-terminal GST; dsDNA, one strand shown
# T10 sequence: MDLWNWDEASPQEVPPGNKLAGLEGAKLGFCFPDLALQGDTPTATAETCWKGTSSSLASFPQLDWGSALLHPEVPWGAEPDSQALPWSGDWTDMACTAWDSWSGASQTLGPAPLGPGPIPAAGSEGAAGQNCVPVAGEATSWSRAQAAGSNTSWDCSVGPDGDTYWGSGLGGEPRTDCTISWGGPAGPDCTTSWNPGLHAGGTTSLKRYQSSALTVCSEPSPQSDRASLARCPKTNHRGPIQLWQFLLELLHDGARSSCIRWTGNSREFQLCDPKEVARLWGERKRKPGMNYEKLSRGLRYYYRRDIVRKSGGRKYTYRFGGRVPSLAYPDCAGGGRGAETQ
# Method in brief: as §1
# ELF3 = molecular target: T11, ELF3 (Homo sapiens, UniProt P78545 1-371); settings: protein: recombinant; tags: N-terminal GST; dsDNA, one strand shown
# T11 sequence: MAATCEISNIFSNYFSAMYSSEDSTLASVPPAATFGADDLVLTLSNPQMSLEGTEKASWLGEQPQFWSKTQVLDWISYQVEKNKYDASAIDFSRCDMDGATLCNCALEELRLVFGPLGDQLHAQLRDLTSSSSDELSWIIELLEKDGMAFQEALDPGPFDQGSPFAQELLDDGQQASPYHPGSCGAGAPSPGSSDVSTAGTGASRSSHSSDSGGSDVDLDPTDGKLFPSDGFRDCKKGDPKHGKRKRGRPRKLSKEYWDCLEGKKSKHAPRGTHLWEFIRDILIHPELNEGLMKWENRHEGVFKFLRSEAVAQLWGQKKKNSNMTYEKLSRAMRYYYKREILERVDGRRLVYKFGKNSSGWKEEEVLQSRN
# Method in brief: as §1
# CRX = CRX (Homo sapiens, UniProt O43186 1-299); settings: protein: recombinant; tags: N-terminal GST; dsDNA, one strand shown
# Method in brief: as §1
# ETV1 = ETV1 (Homo sapiens, UniProt P50549 1-477); settings: protein: recombinant; tags: N-terminal GST; dsDNA, one strand shown
# Method in brief: as §1
# Sequence of SPIB (Q01892 whole entry): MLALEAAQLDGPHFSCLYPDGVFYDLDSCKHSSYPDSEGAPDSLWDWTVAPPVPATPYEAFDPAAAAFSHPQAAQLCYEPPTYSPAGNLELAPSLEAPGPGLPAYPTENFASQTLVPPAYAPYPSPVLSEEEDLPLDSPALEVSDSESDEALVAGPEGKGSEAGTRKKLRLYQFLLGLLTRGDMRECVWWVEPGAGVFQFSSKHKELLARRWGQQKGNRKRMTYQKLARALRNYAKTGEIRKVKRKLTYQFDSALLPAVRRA
# Sequence of ELF1 (P32519 whole entry): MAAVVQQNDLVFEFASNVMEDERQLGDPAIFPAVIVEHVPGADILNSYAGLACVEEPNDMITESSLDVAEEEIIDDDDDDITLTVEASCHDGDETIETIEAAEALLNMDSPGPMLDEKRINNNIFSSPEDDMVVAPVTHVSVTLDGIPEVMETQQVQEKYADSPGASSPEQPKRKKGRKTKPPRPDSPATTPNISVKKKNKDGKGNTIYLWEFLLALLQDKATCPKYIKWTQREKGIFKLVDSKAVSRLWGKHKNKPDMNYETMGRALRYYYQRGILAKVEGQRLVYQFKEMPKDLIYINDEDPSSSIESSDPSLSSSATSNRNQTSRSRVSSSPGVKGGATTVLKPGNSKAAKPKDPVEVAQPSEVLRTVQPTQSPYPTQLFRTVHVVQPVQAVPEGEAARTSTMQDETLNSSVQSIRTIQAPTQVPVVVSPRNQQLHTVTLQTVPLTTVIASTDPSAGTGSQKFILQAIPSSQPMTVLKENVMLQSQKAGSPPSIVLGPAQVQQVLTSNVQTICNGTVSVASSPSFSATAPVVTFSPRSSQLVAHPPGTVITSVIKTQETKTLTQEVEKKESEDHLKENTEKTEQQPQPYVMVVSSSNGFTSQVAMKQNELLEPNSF
# Sequence of CRX (O43186 whole entry): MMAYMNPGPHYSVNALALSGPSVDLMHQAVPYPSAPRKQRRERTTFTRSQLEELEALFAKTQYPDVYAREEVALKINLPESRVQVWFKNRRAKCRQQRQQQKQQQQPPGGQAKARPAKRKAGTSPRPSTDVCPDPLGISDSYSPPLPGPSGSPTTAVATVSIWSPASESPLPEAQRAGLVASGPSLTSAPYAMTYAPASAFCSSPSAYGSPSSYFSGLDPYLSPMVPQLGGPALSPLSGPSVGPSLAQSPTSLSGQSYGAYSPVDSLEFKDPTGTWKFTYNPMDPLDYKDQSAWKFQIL
# Sequence of ETV1 (P50549 whole entry): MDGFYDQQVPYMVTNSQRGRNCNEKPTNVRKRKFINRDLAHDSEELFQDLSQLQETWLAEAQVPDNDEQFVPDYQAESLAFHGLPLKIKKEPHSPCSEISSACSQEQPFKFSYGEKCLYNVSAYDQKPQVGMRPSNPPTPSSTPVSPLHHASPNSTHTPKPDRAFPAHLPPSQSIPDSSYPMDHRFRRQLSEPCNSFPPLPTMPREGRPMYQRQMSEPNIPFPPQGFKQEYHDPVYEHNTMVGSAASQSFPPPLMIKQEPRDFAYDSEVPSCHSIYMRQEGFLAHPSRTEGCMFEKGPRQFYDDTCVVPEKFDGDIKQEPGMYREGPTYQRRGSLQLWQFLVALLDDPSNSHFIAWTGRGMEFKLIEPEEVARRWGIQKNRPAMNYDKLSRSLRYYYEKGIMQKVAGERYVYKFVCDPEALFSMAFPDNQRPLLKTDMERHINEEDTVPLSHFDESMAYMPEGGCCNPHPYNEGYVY
# Sequence of HSF1 (Q00613 whole entry): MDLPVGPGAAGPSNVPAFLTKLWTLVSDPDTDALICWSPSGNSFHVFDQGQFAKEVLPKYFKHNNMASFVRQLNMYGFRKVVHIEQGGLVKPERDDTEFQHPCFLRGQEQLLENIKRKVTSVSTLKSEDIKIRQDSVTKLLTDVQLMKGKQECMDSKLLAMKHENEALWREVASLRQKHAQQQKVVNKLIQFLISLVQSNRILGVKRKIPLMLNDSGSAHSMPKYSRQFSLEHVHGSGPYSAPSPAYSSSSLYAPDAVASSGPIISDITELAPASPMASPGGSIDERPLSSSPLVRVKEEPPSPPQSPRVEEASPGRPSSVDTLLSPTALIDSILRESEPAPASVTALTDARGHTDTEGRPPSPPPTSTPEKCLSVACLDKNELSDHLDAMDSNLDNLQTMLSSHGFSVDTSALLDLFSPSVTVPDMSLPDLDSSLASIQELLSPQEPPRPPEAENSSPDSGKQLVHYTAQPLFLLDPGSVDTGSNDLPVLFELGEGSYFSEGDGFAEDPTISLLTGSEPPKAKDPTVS
# Sequence of ELF4 (Q99607 whole entry): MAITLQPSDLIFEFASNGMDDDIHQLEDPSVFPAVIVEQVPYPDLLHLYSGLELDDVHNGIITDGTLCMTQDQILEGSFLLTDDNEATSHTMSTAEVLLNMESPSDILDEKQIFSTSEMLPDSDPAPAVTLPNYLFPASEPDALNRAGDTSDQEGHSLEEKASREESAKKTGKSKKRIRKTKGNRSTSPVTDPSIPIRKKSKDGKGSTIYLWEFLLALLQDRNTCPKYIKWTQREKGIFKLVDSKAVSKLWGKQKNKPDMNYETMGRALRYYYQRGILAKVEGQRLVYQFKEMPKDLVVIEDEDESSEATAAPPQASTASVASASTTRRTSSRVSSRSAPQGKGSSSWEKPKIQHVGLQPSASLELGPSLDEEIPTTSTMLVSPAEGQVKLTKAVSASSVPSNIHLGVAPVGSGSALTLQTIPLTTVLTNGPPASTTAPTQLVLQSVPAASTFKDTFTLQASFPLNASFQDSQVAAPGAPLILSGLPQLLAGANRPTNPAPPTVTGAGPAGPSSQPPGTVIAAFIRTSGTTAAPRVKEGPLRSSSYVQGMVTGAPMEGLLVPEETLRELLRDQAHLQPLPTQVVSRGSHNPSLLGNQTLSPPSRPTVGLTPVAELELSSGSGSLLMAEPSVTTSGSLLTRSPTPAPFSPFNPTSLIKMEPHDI
# Sequence of ETV5 (P41161 whole entry): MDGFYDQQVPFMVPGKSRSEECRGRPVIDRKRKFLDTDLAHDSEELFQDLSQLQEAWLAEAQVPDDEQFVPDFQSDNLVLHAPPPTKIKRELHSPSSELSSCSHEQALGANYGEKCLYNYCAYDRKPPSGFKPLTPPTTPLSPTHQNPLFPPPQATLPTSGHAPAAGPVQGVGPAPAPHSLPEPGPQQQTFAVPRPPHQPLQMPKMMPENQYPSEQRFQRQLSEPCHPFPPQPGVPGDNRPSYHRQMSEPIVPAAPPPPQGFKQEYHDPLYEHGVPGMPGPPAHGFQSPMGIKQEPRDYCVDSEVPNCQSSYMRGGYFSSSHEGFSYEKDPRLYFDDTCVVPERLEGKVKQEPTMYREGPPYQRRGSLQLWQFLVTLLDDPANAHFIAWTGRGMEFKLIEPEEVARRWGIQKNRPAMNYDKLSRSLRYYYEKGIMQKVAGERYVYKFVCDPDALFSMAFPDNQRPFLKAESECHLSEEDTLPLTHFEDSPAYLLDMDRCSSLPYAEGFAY
sequence,measurement,setting,value
ATCTCT,binding signal,FLI1,"1.29 fold enrichment (6-mer frequency, TF over GST control)"
same,binding signal,ELK1,"1.24 fold enrichment (6-mer frequency, TF over GST control)"
same,binding signal,GABPA,"1.33 fold enrichment (6-mer frequency, TF over GST control)"
same,binding signal,ERG,"1.17 fold enrichment (6-mer frequency, TF over GST control)"
same,binding signal,ELF1,"1.29 fold enrichment (6-mer frequency, TF over GST control)"
same,binding signal,EHF,"1.49 fold enrichment (6-mer frequency, TF over GST control)"
same,binding signal,SPI1,"1.27 fold enrichment (6-mer frequency, TF over GST control)"
same,binding signal,SPIB,"1.36 fold enrichment (6-mer frequency, TF over GST control)"
same,binding signal,ELK3,"1.3 fold enrichment (6-mer frequency, TF over GST control)"
same,binding signal,FEV,"1.29 fold enrichment (6-mer frequency, TF over GST control)"
same,binding signal,ETV5,"1.29 fold enrichment (6-mer frequency, TF over GST control)"
same,binding signal,HSF1,"1.63 fold enrichment (6-mer frequency, TF over GST control)"
same,binding signal,SPIC,"1.45 fold enrichment (6-mer frequency, TF over GST control)"
same,binding signal,ELF4,"1.26 fold enrichment (6-mer frequency, TF over GST control)"
same,binding signal,ELK4,"1.44 fold enrichment (6-mer frequency, TF over GST control)"
same,binding signal,ETV2,"1.33 fold enrichment (6-mer frequency, TF over GST control)"
same,binding signal,ELF3,"1.26 fold enrichment (6-mer frequency, TF over GST control)"
same,binding signal,CRX,"1.85 fold enrichment (6-mer frequency, TF over GST control)"
same,binding signal,ETV1,"1.23 fold enrichment (6-mer frequency, TF over GST control)"
